Measured values: PubChem BioAssay (NCI)
This is part of a sample that, as a whole, favours compounds with a hit. Of some 83,000 tested, about 20% had one in any assay.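 In brief: 96-well plates, 48 h treatment, single concentration, percent growth endpoint.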 A number with no mark means an inactive call. Activity calls are given as the source filed them. The calls were made as follows: active = growth percent below 10; inactive = the rest.

System: HCT-116 colon
Assay: NCI-60 one-dose screen, 48 h (100 = growth as untreated, 0 = no growth, -100 = all killed)
Details: 10 µM unless noted

Row | SMILES | growth
1 | COc1cc(-c2csc(NC(=O)Nc3cccc(C(F)(F)F)c3)n2)cc(OC)c1OC | 46.9%
2 | O=C(Cc1ccc(Nc2ccnc(C(F)(F)F)c2)cc1)N/N=C/c1ccccc1O | 16.1%
3 | COc1ccc2nc(C)cc(Nc3ccccc3O)c2c1 | 29.9%
4 | C[C@]12CCc3nc(Nc4ccc(O)cc4)sc3C1=CC[C@@H]1[C@@H]2CC[C@]2(C)/C(=N/NC(N)=S)CC[C@@H]12 | -81% (active)
5 | CN(C)CCOc1nc2c3cccnc3cc(-c3cccc(Cl)c3)c2c2ncccc12 | -81.3% (active)
6 | Oc1[nH]c2ccccc2c1/C=c1/ccc2c(c1)N=C(c1ccc(C(F)(F)F)cc1)N=2 | 39.5%
7 | COc1ccc(/C(=C\c2ccc3c(c2)OCO3)C(=O)Nc2nc3ccc(F)cc3s2)cc1OC | 97.7%
8 | O=C(Nc1ccccc1Cl)Oc1ccc2ccccc2c1 | 95.3%
9 | Nc1nc2c(c3ncccc13)C(c1ccccc1)Cc1ncccc1-2 (stereo unspecified) | 63.2%
10 | COc1ccccc1NC(=O)OCC12COCN1COC2 | 113%
11 | COc1cc2c(cc1C)NC(=O)/C2=C\c1c[nH]c2ccccc12 | 78.5%
12 | C=C(C)[C@@H]1CC[C@]2(C)[C@H](CC=C3[C@@H]4C[C@](C)(C(=O)N5CCN(C)CC5)CC[C@]4(C)CC[C@]32C)[C@@]1(C)CCC#N | 26.7%
13 | COc1ccc(NC(=O)/C=C/c2ccc(Cl)c(Cl)c2)cn1 | 84.8%
14 | CC(C)c1[nH]ncc1-c1nc2ccc3[nH]ncc3c2c2c1CCCC2 | 12.2%
15 | COc1ccc(NC(=O)c2ccc(C(F)(F)F)nc2Nc2ccc(Cl)cc2C)cc1Cl | 3.71% (active)
16 | NCCCOc1cc2ccccc2cc1C(=O)NCCCOc1cc2ccccc2cc1C(=O)Nc1ccc(Cl)cc1O | -85.8% (active)
17 | C/C=C(\C)C(C(=O)NC1CCCCC1)N(C(=O)C1CCc2cc(F)ccc2O1)c1ccc([N+](=O)[O-])cc1 (stereo unspecified) | 60.3%
18 | O=C(Cn1nncc1CN1C(=O)CSC1=O)Nc1ccc(F)cc1 | 101%
19 | CCC(C)C1NC(=O)c2nc(oc2-c2ccccc2)-c2csc(n2)-c2csc(n2)-c2nc(oc2C)-c2coc(n2)CNC(=O)C(C(C)CC)NC1=O (stereo unspecified) | -59% (active)
20 | C=CCn1c(C)nc2cc(Nc3nc(N4CCCC4)nc4nc[nH]c34)ccc21 | -40.2% (active)
21 | Clc1ccc(Nc2ncnc3c2sc2ncccc23)cc1 | 28%
22 | Cc1ccc(NC(=O)c2nc(S(C)(=O)=O)oc2-c2ccc(F)cc2)cc1Nc1ccc2ncn(C)c(=O)c2c1 | -10.8% (active)
23 | CCCCNCC(O)c1cc(-c2ccc(C(F)(F)F)cc2)nc(-c2ccc(C(F)(F)F)cc2)c1 (stereo unspecified) | -88.5% (active)

System: HCC-2998 colon
Assay: as above
Details: 10 µM unless noted

Row | SMILES | growth
24 | CCOC(=O)C1=C(C)NC(SCc2nnc(-c3ccc(Cl)cc3)o2)=NC1c1ccc(Cl)cc1 (stereo unspecified) | 79.9%
25 | O=Cc1ccc2nc(C(Cl)(Cl)Cl)ccc2c1 | 109%
26 | CCCc1n(Cc2ccc3ccccc3c2)c2ccccc2[n+]1Cc1ccc2ccccc2c1 | -57.2% (active)
27 | CC(CN1CCN(CCOCCO)CC1)CN1c2ccccc2Sc2ccc(Cl)cc21 (stereo unspecified) | 39.5%
28 | Clc1ccc(Nc2ncnc3c2sc2ncccc23)c(Cl)c1 | 59.6%
29 | COc1ccc(/C=C(/C(=O)N2CCN(c3ccccc3)CC2)c2cc(OC)c(OC)c(OC)c2)cc1O | 28.6%
30 | C#CCNC(=S)N/N=C(\C)c1ccccn1 | 35.1%
31 | CC(C)NC(=O)OCC#CCOC(=O)NC(C)C | 103%
32 | Cc1cc(C)c2c(n1)sc1c(Nc3ccc(Cl)cc3Cl)ncnc12 | 58.6%
33 | CCCCn1cnc(-c2cc(-c3ccccc3)cc(C(F)(F)F)c2)n1 | 108%
34 | O=C1c2ccccc2C(=O)c2c1oc1ccc3ccccc3c21 | 99%
35 | COC1=CC(c2ccc[nH]2)=N/C1=C\c1[nH]c(C)c(C(=O)CCCCCCCCC(=O)O[C@H]2CC[C@H]3C4CCc5cc(O)ccc5C4CC[C@]23C)c1C (stereo partly specified) | 26.2%
36 | CCSc1ccc([C@@H]2[C@@H](N)C(=O)N2c2cc(OC)c(OC)c(OC)c2)cc1 | 31.2%
37 | COc1ccc2[nH]cc(C(c3ccc(Cl)cc3)N3CCCC3)c2c1 (stereo unspecified) | 97%
38 | Oc1[nH]c2ccc(Cl)cc2c1/C=c1/ccc2c(c1)N=C(c1ccc(F)cc1)N=2 | 74%
39 | COc1cc(-c2csc(NC(=O)Nc3cccc(C(F)(F)F)c3)n2)cc(OC)c1OC | 81.1%
40 | O=C(Cc1ccc(Nc2ccnc(C(F)(F)F)c2)cc1)N/N=C/c1ccccc1O | 40.5%
41 | COc1ccc2nc(C)cc(Nc3ccccc3O)c2c1 | 112%
42 | C[C@]12CCc3nc(Nc4ccc(O)cc4)sc3C1=CC[C@@H]1[C@@H]2CC[C@]2(C)/C(=N/NC(N)=S)CC[C@@H]12 | -18.2% (active)

Row | SMILES | growth
43 | CN(C)CCOc1nc2c3cccnc3cc(-c3cccc(Cl)c3)c2c2ncccc12 | -79.2% (active)
44 | Oc1[nH]c2ccccc2c1/C=c1/ccc2c(c1)N=C(c1ccc(C(F)(F)F)cc1)N=2 | 61.4%
45 | COc1ccc(/C(=C\c2ccc3c(c2)OCO3)C(=O)Nc2nc3ccc(F)cc3s2)cc1OC | 109%
46 | O=C(Nc1ccccc1Cl)Oc1ccc2ccccc2c1 | 95.1%
47 | Nc1nc2c(c3ncccc13)C(c1ccccc1)Cc1ncccc1-2 (stereo unspecified) | 81.7%
48 | COc1ccccc1NC(=O)OCC12COCN1COC2 | 116%
49 | COc1cc2c(cc1C)NC(=O)/C2=C\c1c[nH]c2ccccc12 | 109%
50 | C=C(C)[C@@H]1CC[C@]2(C)[C@H](CC=C3[C@@H]4C[C@](C)(C(=O)N5CCN(C)CC5)CC[C@]4(C)CC[C@]32C)[C@@]1(C)CCC#N | 70.6%
51 | COc1ccc(NC(=O)/C=C/c2ccc(Cl)c(Cl)c2)cn1 | 118%
52 | CC(C)c1[nH]ncc1-c1nc2ccc3[nH]ncc3c2c2c1CCCC2 | 53.5%
53 | COc1ccc(NC(=O)c2ccc(C(F)(F)F)nc2Nc2ccc(Cl)cc2C)cc1Cl | 16.7%
54 | NCCCOc1cc2ccccc2cc1C(=O)NCCCOc1cc2ccccc2cc1C(=O)Nc1ccc(Cl)cc1O | -92.3% (active)
55 | C/C=C(\C)C(C(=O)NC1CCCCC1)N(C(=O)C1CCc2cc(F)ccc2O1)c1ccc([N+](=O)[O-])cc1 (stereo unspecified) | 98.4%
56 | O=C(Cn1nncc1CN1C(=O)CSC1=O)Nc1ccc(F)cc1 | 96.2%
57 | CCC(C)C1NC(=O)c2nc(oc2-c2ccccc2)-c2csc(n2)-c2csc(n2)-c2nc(oc2C)-c2coc(n2)CNC(=O)C(C(C)CC)NC1=O (stereo unspecified) | -80.1% (active)
58 | C=CCn1c(C)nc2cc(Nc3nc(N4CCCC4)nc4nc[nH]c34)ccc21 | 76.4%
59 | Clc1ccc(Nc2ncnc3c2sc2ncccc23)cc1 | 61.9%
60 | Cc1ccc(NC(=O)c2nc(S(C)(=O)=O)oc2-c2ccc(F)cc2)cc1Nc1ccc2ncn(C)c(=O)c2c1 | 99.7%
61 | CCCCNCC(O)c1cc(-c2ccc(C(F)(F)F)cc2)nc(-c2ccc(C(F)(F)F)cc2)c1 (stereo unspecified) | -75.8% (active)
